The campaign covered roughly 310,000 compounds. About 11,000 (3.5%) were called active. Entries that show only a call come without a potency. About 8% were inconclusive and are not listed. Calls follow the shape of the dose curve; as a rule, active = well fitted inhibition curve with a large enough effect; inconclusive = small, poorly fitted or top-dose-only effect, or effect the other way; inactive = flat fitted curve, though single readings scatter. For the sample, actives were picked, then their nearest neighbours and some compounds at random.
Assay: VP16 counterscreen qHTS for inhibitors of ROR gamma transcriptional activity;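 also: Gal4-VP16 expression switched on by copper sulfate through the metallothionein promoter; nearly all actives have a fitted effect of over 50% in size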
Conditions: Drosophila S2 Gal4-VP16 UAS-luciferase, luminescence, 20 h; series mostly up to 53.6 µM
Potency is read from the fitted curve at half-maximal effect.

Row | SMILES | Potency
1 | CC(=O)c1c(-c2ccccc2)c2ccccc2[nH]c1=O | inactive
2 | O=C(OCC(=O)N1CCN(C(=O)c2ccco2)CC1)c1cccc(O)c1 | inactive
3 | O=C(NCCc1ccccc1)C1CC1 | inactive
4 | CCN(CC)S(=O)(=O)c1ccc(N2CCN(C)CC2)c(NC(=O)Nc2ccccc2F)c1 | inactive
5 | N#C/C(=C(/O)COc1cccc2ccccc12)c1nc2ccccc2[nH]1 | 7.94 µM (active)
6 | COc1ccc2nc(NC(=O)NC3CCCCC3)sc2c1 | inactive
7 | Cc1cccc(NS(=O)(=O)c2ccc(C(=O)NCC(C)(C)N3CCOCC3)cc2)c1C | inactive
8 | C/C(=N\NC(=S)Nc1ccc(C)cc1)c1cc2ccccc2o1 | 0.794 µM (active)
9 | CC(C)c1nc2ccc(C(=O)O)cc2[nH]1 | 20 µM (active)
10 | O=C1CN(C(=O)c2cc(F)cc(F)c2)c2ccccc2N1 | inactive
11 | C/C(CC(=O)Nc1ccc(N(C)C)cc1)=N\NC(=O)c1ccccc1F | inactive
12 | CCOc1nc(-c2ccc(OC)cc2)ccc1-c1noc(-c2cc(OC)c(OC)c(OC)c2)n1 | inactive
13 | O=C(CN1CCC(NC(=O)Nc2ccccc2)CC1)Nc1cccc([N+](=O)[O-])c1 | inactive
14 | O=C1C2CCCN2C(=O)N1CCCCN1CCN(c2cccc(C(F)(F)F)c2)CC1 (stereo unspecified) | inactive
15 | Cc1ccc(S(=O)(=O)N2CCOCC2)cc1C(=O)NCc1ccc(F)cc1 | inactive
16 | CC(=O)Nc1ccc(NC(=O)CC2CCCC2)cc1 | inactive
17 | Cc1ccn2c(c1)nc(=O)c1cc(S(=O)(=O)N3CCC(C)CC3)ccc12 | inactive
18 | COc1ccc(NC(=O)/C(Cl)=C(/Cl)S(=O)Cc2ccc(C)cc2)cn1 (stereo unspecified) | inactive
19 | CN(C)c1nc(=Nc2cccc(Cl)c2)ss1 | 0.891 µM (active)
20 | Cc1cc(C)cc(N(CC(=O)NC2CCCC2)C(=O)CCC(=O)Nc2cc(C)on2)c1 | inactive
21 | O=C(Nc1ccc(C(=O)O)cc1)/C(=C/c1ccc([N+](=O)[O-])cc1)NC(=O)c1ccccc1 | inactive
22 | Cc1ccc(C2=C/C(=C\c3cccnc3)C(=O)O2)cc1 | inactive
23 | COC(=O)c1ccc(N2CCOCC2)c(NC(=O)c2ccc3c(c2)OCCO3)c1 | inactive
24 | O=C(O)c1ccc(/C=N/NC(=O)c2ccc(Br)cc2)cc1 | inactive

Row | SMILES | Potency
25 | O=C(N/N=C/c1cccc2cccnc12)[C@H]1C[C@@H]1c1ccccc1 | 8.91 µM (active)
26 | C/C(=N\NC(=O)Cc1ccc(Cl)cc1)c1ccccn1 | 2.51 µM (active)
27 | Cc1cccc(C)c1N1C(=O)CN(Cc2ccccc2)C1=S | inactive
28 | CCOC(=O)C1=C(NC(=S)NC(=O)c2ccccc2)c2ccccc2CC1(C)C | 11.2 µM (active)
29 | Cc1cccn2c(=O)c3cc(C(=O)NCC4CCCO4)c(=N)n(Cc4ccc(F)cc4)c3nc12 (stereo unspecified) | inactive
30 | CC(=O)Nc1ccc(NC(=O)C(C)OC(=O)c2ccccc2C(=O)c2ccc(Cl)c([N+](=O)[O-])c2)cc1 (stereo unspecified) | inactive
31 | CC1CC(=O)Nc2ccccc2N1S(=O)(=O)c1cccs1 (stereo unspecified) | inactive
32 | O=C(Cc1c[nH]c2ccccc12)N/N=C/c1cccc(F)c1 | inactive
33 | S=C(NN=C1CCN(Cc2ccccc2)CC1)NC1CCCCC1 | inactive
34 | Cc1cccc(NC(=O)c2sc(-c3ccccc3)nc2-c2ccc([N+](=O)[O-])cc2)c1 | inactive
35 | COc1ccccc1/C=N/N1CCN(Cc2ccccc2Cl)CC1 | inactive
36 | COc1cccc(/C=C/c2ccc3ccccc3n2)c1OC(C)=O | 5.01 µM (active)
37 | Cc1cc(C)c2nc(N(CCN(C)C)C(=O)/C=C/c3cccs3)sc2c1 | inactive
38 | CCOC(=O)C(Cc1ccccc1)NC(=O)CCC(=O)c1ccc(OC)cc1 (stereo unspecified) | inactive
39 | S=C(NCCc1ccccc1)Nc1ccccc1 | 17.8 µM (active)
40 | COc1ccc(OC)c(CNC(=O)Cn2nc(C)c3c(C)n(-c4ccc(C)cc4)nc3c2=O)c1 | inactive
41 | COc1ccc(N2CCN(C(=O)[C@@H](NC(=O)c3cc(OC)cc(OC)c3)C(C)C)CC2)cc1 | inactive
42 | COCCN1C(=O)C(=O)/C(=C(/O)c2ccc(S(=O)(=O)N3CCOCC3)cc2)C1c1ccc(O)c(OC)c1 (stereo unspecified) | inactive
43 | Cc1cc(C)nc(N/N=C/c2ccc([N+](=O)[O-])o2)n1 | inactive
44 | COc1ccc(Nc2cc(C)nc(-n3nc(C)cc3C)n2)cc1 | 1.12 µM (active)
45 | O=C(NCCc1ccc(Cl)cc1Cl)c1cc([N+](=O)[O-])c[nH]c1=O | inactive
46 | COc1ccccc1C(=O)NC(=S)Nc1ccccc1N1CCCCC1 | 10 µM (active)
47 | COc1ccccc1Cc1nc(-c2ccc(C)cc2)no1 | inactive
48 | COc1ccc(/C=N/Nc2cc(N3CCOCC3)nc(C)n2)c(OC)c1 | inactive

Row | SMILES | Potency
49 | Cc1cc(=O)[nH]c(N/N=C/c2ccc3c(c2)OCCO3)n1 | inactive
50 | CCn1c(CC(=O)Nc2ccccc2C)nnc1SCC(=O)NC1=NCCS1 | inactive
51 | CC(=O)Nc1cccc(OCC(=O)/C=C2\N(C)c3ccccc3C2(C)C)c1 | 3.16 µM (active)
52 | CCOC(=O)CSc1ccccn1 | inactive
53 | COc1ccccc1NC(=O)c1ccc(N2CC3CC(C2)c2cccc(=O)n2C3)c(NC(=O)c2cccnc2)c1 (stereo unspecified) | inactive
54 | O=C(N/N=C/c1cc(Cl)cc([N+](=O)[O-])c1O)C(O)(c1ccccc1)c1ccccc1 | 0.891 µM (active)
55 | CC(C)OCCCNC(=O)CN1C(=O)/C(=C/c2ccccc2F)Oc2ccccc21 | inactive
56 | O=C(NCCN1CCOCC1)c1ccc(/C=C2\Sc3ccccc3N(Cc3ccc(F)cc3)C2=O)cc1 | inactive
57 | Clc1ccc(C(Cn2ccnc2)OCc2ccsc2Cl)c(Cl)c1 (stereo unspecified) | 15.8 µM (active)
58 | CCCOC(=O)Nc1sc2c(c1C(=O)OCC)CCC2 | inactive
59 | COc1cc(/C=N/Nc2ccc(C)cc2)cc(Br)c1O | inactive
60 | CC1=NN(C(=O)CCc2ccccc2O)C(O)(C(F)(F)F)C1 (stereo unspecified) | 12.6 µM (active)
61 | N#CC1(NC(=O)COC(=O)CCN=C2NS(=O)(=O)c3ccccc32)CCCCC1 | inactive
62 | CC1=C(C(=O)NC2CC(C)(C)Cc3c2cnn3-c2ccc(C)cc2)OCCO1 (stereo unspecified) | inactive
63 | O=C(Nc1ccccc1)/C(=C/c1ccc([N+](=O)[O-])cc1)NC(=O)c1ccccc1 | inactive
64 | COc1ccccc1NC(=O)N1CCCC1C(=O)NCc1cccs1 (stereo unspecified) | inactive
65 | O=C(c1ccccc1)N1CCN(C(=O)c2cc3nc(-c4ccccc4)cc(C(F)(F)F)n3n2)CC1 | inactive
66 | CC(C)(C)C1CCC(=NNC(=O)c2ccc(Br)o2)CC1 (stereo unspecified) | inactive
67 | CCOC(CNC(=O)C1CCN(S(=O)(=O)c2ccc3nc4c(c(C(=O)O)c3c2)CC(C)CC4)CC1)OCC (stereo unspecified) | inactive
68 | O=C(CCCn1c(SCC(=O)c2ccccc2)nc2ccccc2c1=O)NCC1CCCO1 (stereo unspecified) | inactive
69 | CCOCCCNc1c(CC)c(C)c(C#N)c2nc3ccccc3n12 | inactive
70 | CN(Cc1ccccc1)C(=O)C(=O)c1cn(CC(=O)N2CCCC2)c2ccccc12 | inactive
71 | CCOC(=O)c1csc(CCNC(=O)c2oc3c(Cl)cc(C)cc3c2C)n1 | inactive

— PubChem BioAssay AID2546 (National Center for Advancing Translational Sciences (NCATS), 2010)
